{
  "source": "PubChem BioAssay (EPA / NIEHS)",
  "note": "“And” between values parts separate entries of the source, which are not always exact repeats. Equal entries are not always repeated. Where a structure was tested more than once in an assay, its records may differ in their call. The source made the active and inactive calls. The calls were made as follows: active = hit-call score of the fitted dose curve at least 0.9, where 1 is the maximum; inactive = score below 0.9.",
  "data": [
    {"assay": "BSK_SAg_PBMCCytotoxicity: PBMC Cytotoxicity Assessment in the BioMAP Diversity Plus: SAg Assay (AID 2283093);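 also: fitted both ways against DMSO so a hit may be loss or gain of signal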", "conditions": "primary human HUVEC with PBMC", "description": "BSK_SAg is a cell-based, multiplexed-readout assay that uses umbilical vein endothelium and peripheral blood mononuclear cells, a human vascular primary cell co-culture, with measurements taken at 24 hours after chemical dosing in a 96-well plate.BSK_SAg_PBMCCytotoxicity is an assay component measured in the BSK_SAg assay. It measures Alamar blue related to cell death using Alamar Blue Reduction technology.Data from the assay component BSK_SAg_PBMCCytotoxicity was analyzed into 1 assay endpoint. This assay endpoint, BSK_SAg_PBMCCytotoxicity, was analyzed with bidirectional fitting relative to DMSO as the negative control and baseline of activity. Using a type of viability reporter, gain or loss-of-signal activity can be used to understand changes in the viability. Furthermore, this assay endpoint can be referred to as a secondary readout, because this assay has produced multiple assay endpoints where this one serves a viability function. To generalize the intended target to other relatable targets, this assay endpoint is annotated to the cell cycle intended target family, where the subfamily is cytotoxicity.\nThe levels of cell surface (or secreted, indicated by the prefix \"s\") biomarker endpoints were measured by ELISA. Overt cytotoxicity to cells in confluent adherent cultures (all systems other than the BT system) was assessed by measuring total protein levels using sulforhodamine B (SRB) staining in parallel cultures at the time of biomarker measurements, indicated as SRB endpoints. For proliferation assays for adherent cell types, individual cell types are cultured at sub-confluence and relative cell numbers quantified by SRB staining at time points optimized for each system (48 h: 3C and CASM3C systems; 72 h: BT and HDF3CGF systems; 96 h: SAg system). SRB was performed by staining cells with 0.1% SRB after fixation with 10% TCA and reading wells at 560 nm.Viability and proliferation of PBMC (T cells) was quantified by Alamar Blue reduction for the SAg and BT systems. For PBMC viability (referred to as PBMC Cytotoxicity within the assay endpoint names), cells were plated (75,000/well in a 96-well plate) and then chemical samples added for 1 h before addition of activators, SEB and TSST-1 (20 ng/mL final concentration each). Cells were incubated for 90 h. Then, Alamar Blue (20 uL/well) (Invitrogen, Cat DAL1100) was added for 6 h, and the plates were read with a fluorescence microplate reader at 546/580 nm (excitation/emission). For PBMC proliferation, cells were plated and activated as above but incubated for only 16 h prior to addition of Alamar Blue. Plates were read after 6 h.", "values": [
      {"molecule": "O=C(O)CCCc1ccc(N(CCCl)CCCl)cc1", "outcome": "inactive", "AC50": "20 µM (active)"},
      {"molecule": "Oc1cc(Cl)ccc1Cl", "outcome": "inactive"},
      {"molecule": "C=CC(=O)OCC(CC)CCCC", "note": "(centres undefined)", "outcome": "inactive"},
      {"molecule": "O=c1[nH]c(Cl)c(Cl)cc1Cl", "outcome": "inactive"},
      {"molecule": "CCCC[N+](CCCC)(CCCC)CCCC", "outcome": "inactive"},
      {"molecule": "O=C(CCl)c1ccccc1", "AC50": "4.68 µM (active)"},
      {"molecule": "CC(C)(c1cc(Cl)c(O)c(Cl)c1)c1cc(Cl)c(O)c(Cl)c1", "AC50": "36.3 µM (active)"},
      {"molecule": "CC1(C)[C@H](C(=O)O[C@H](C#N)c2cccc(Oc3ccccc3)c2)[C@@H]1C=C(Br)Br", "outcome": "inactive"},
      {"molecule": "CC(C)(C)C(O)C(Oc1ccc(-c2ccccc2)cc1)n1cncn1", "note": "(centres undefined)", "outcome": "inactive"},
      {"molecule": "Cc1ccc(OP(=O)(Oc2ccc(C)cc2)Oc2ccc(C)cc2)cc1", "note": "(tested in a mixture with another compound)", "outcome": "inactive"},
      {"molecule": "Oc1ccc(C2(c3ccc(O)cc3)c3ccccc3-c3ccccc32)cc1", "AC50": "12.1 µM (active) and 12.3 µM (active)"},
      {"molecule": "O=P1(NCCCl)OCCCN1CCCl", "note": "(centres undefined)", "outcome": "inactive"},
      {"molecule": "O=c1c2ccccc2c(=O)c2c1cc(Cl)c1[nH]c3c([nH]c12)c(Cl)cc1c(=O)c2ccccc2c(=O)c13", "outcome": "inactive"},
      {"molecule": "O=[N+]([O-])C=Cc1ccccc1", "AC50": "13 µM (active)"},
      {"molecule": "CC(C)(C)C(=O)CCl", "AC50": "9.22 µM (active)"},
      {"molecule": "N#CCCCCC#N", "outcome": "inactive"},
      {"molecule": "[Cd+2].[Cl-].[Cl-]", "AC50": "20 µM (active) and 30.4 µM (active)"},
      {"molecule": "CC(=O)/C=C/c1ccccc1", "outcome": "inactive"},
      {"molecule": "COc1ccc(CO)cc1", "outcome": "inactive"},
      {"molecule": "CC(C)CCCCCCCOP(=O)(Oc1ccccc1)Oc1ccccc1", "AC50": "31 µM (active)"},
      {"molecule": "CC(C)CCCCCCCOC(=O)c1ccccc1C(=O)OCCCCCCCC(C)C", "outcome": "inactive"},
      {"molecule": "O=S(=O)(c1ccccc1)c1ccccc1", "outcome": "inactive"},
      {"molecule": "O=[N+]([O-])O", "outcome": "inactive"},
      {"molecule": "COCC(=O)N(c1c(C)cccc1C)N1CCOC1=O", "outcome": "inactive"},
      {"molecule": "O=[N+]([O-])c1ccc(Cl)cc1", "outcome": "inactive"},
      {"molecule": "c1ccc(Nc2ccc3ccccc3c2)cc1", "outcome": "inactive"},
      {"molecule": "C=CCN(CC=C)C(=O)C(Cl)Cl", "outcome": "inactive"},
      {"molecule": "CCCCCCCCCCCC#N", "AC50": "32 µM (active)"},
      {"molecule": "CC(C)COP(=O)(OCC(C)C)OCC(C)C", "outcome": "inactive"},
      {"molecule": "CNC(=O)Oc1cc(C)c(SC)c(C)c1", "outcome": "inactive"},
      {"molecule": "O=C1C=CC(=O)C=C1", "AC50": "9.09 µM (active) and 7.38 µM (active)"},
      {"molecule": "CCCOC(=O)c1ccccc1C(=O)OCCC", "outcome": "inactive"},
      {"molecule": "Nc1ccc(-c2ccc(N)c(N)c2)cc1N", "outcome": "inactive"},
      {"molecule": "COC(C)(C)CCC[C@H](C)C/C=C/C(C)=C/C(=O)OC(C)C", "AC50": "29.7 µM (active)"},
      {"molecule": "O=C1C(Cl)=C(Cl)C(=O)C(Cl)=C1Cl", "AC50": "15.1 µM (active)"},
      {"molecule": "CCC(C)c1cc([N+](=O)[O-])cc([N+](=O)[O-])c1OC(=O)C=C(C)C", "note": "(centres undefined)", "AC50": "28.2 µM (active)"},
      {"molecule": "Clc1ccc(-c2ccccc2)cc1", "outcome": "inactive"},
      {"molecule": "CCc1cc(C)cc(CC)c1-c1c(OC(=O)C(C)(C)C)n2n(c1=O)CCOCC2", "outcome": "inactive"}
    ]}
  ]
}
